# Screens: PubChem BioAssay, several laboratories
# esBAF inh: inhibitors of esBAF chromatin remodeling in mouse ES cells. Bmi1-luciferase knock-in reporter, 24 h; 100% = twice the neutral-well signal. reporter increase, % at 12.5 µM. hit rate 2% among 350,000. AID 602393; in the data active = activation above about 40%; inconclusive = no clear call, values can overlap the other calls;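 note: 0% = median of the plate's neutral control wells and 100% = double that signal; a rise in the Bmi1 reporter signal indicates esBAF inhibition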
# SKN-1 inh: inhibitors of C. elegans SKN-1 | inhibition, % at 21.8 µM | AID 624304 | hit rate 0.49% among 360,000 | C. elegans VP596 Pgst-4::GFP/RFP ratio, acrylamide-induced, 24 h;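 active = interference check ratio from 0.5 to 1.5 plus GFP to RFP signal ratio inhibition reaching or exceeding a fixed threshold, cut at about 30% in these data, passing the limit was not always enough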
# Vif inh: inhibitors of HIV Vif; HEK293T cells, Vif self-association by quenched fluorescence, imaging, 24 h; inhibition, % at 7.49 µM; hit rate 0.35% among 340,000; AID 602346; in the data active = inhibition above about 50%, passing the limit was not always enough; inconclusive = no clear call, values can overlap the other calls; inactive = below about 31%
# SMARCA2 act: increases SMARCA2 function in MMTV reporter cells. hit rate 1% among 370,000. AID 652017. MG213 cells, MMTV-luciferase reporter, dexamethasone, overnight. activation, % at 9.1 µM; in the data active = activation above about 7.8%;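 note: 0% = vehicle wells and 100% = reference activator wells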
# NadD block: blocks S. aureus nicotinate mononucleotide adenylyltransferase; AID 602399; purified NadD enzyme, colorimetric absorbance read-out; inhibition, % at 20 µM; hit rate 0.78% among 360,000; in the data active = inhibition above about 26%
# NR3A LBD binder: NR3A (human) ligand-binding domain modulation; NR3A LBD differential scanning fluorimetry, Tm shift; 0% = protein alone, 100% = glycine-bound protein; Tm shift relative to glycine control, % at 25 µM; hit rate 2.5% among 340,000;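 active = melting temperature shift of at least 10% of the positive control shift, at one fixed dose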
# * = called active by the depositor; u = inconclusive; x = no result shown. This is a sample that favours compounds with a hit; in the whole collection about 5.2% have one here.
SMILES,esBAF inh,SKN-1 inh,Vif inh,SMARCA2 act,NadD block,NR3A LBD binder
COCC(=O)Nc1ccc2c(c1)[C@H]1C[C@H](CC(=O)NCc3ccccc3F)O[C@@H](CO)[C@H]1O2,0,x,x,x,x,x
O=C(Nc1cc(Br)c(O)c(Br)c1)c1cccc(NC(=O)c2ccco2)c1,11,2,-3,1,-1,23*
C[C@H](CO)N1C[C@H](C)[C@H](CN(C)C(=O)C2CC2)Oc2ncc(C#CCc3ccccc3)cc2C1=O,-12,x,x,x,x,x
COc1ccc(CN(C)C[C@H]2OCCCC[C@H](C)Oc3ccc(NS(C)(=O)=O)cc3C(=O)N([C@H](C)CO)C[C@H]2C)cc1,-9,x,x,x,x,x
C=CCN1C(=O)c2ccc(C(=O)OCC(=O)Nc3ccc(S(N)(=O)=O)cc3)cc2C1=O,-2,1,-17,2,2,17*
O=C(OCC(=O)N1CCCCC1)c1c[nH]c2ccccc12,35,-3,9,7.8*,-2,-1
COc1ccc(/C=N/NC(=O)c2ccc(Br)cc2)cc1CN1CCOCC1,x,5,-17,2,-5,-2
O=C(Nc1ccc(NS(=O)(=O)c2ccccc2)cc1)c1ccccc1Cl,5,9,2,-4,-5,35*
O=C(Nc1cccc(F)c1)C1CCN(C(=O)c2ccc(Cl)cc2)CC1,x,2,4,0,0,12*
COc1ccc(CCNC(=O)[C@@H](NC(N)=O)C(C)C)cc1,x,6,51*,-3,5,-1
O=C(C[C@H]1CC[C@H]2[C@@H](COC[C@@H](O)CN2C(=O)c2cc(Cl)cc(Cl)c2)O1)N1CCc2ccccc2C1,-5,x,x,x,x,x
O=C(Nc1ccc(C#Cc2ccccc2)cc1)C1CC1,u,47*,-9,1,-1,9
CN(C)S(=O)(=O)c1cccc(NC(=O)c2cc3c(=O)n4ccccc4nc3s2)c1,-1,-1,-7,-3,2,-1
COc1cc(/C=C/C(=O)OCC(=O)N2CCC(C)CC2)ccc1O,-4,6,0,-3,-4,3
N#Cc1cc(C(=O)c2cc(Cl)ccc2O)cn(-c2ccccc2)c1=O,x,-6,4,0,-3,-1
O=C(C1=C(O)/C(=C/c2ccc(O)cc2)CCC1)C(F)(F)F,12,15,10,1,2,12*
Cc1noc(C)c1S(=O)(=O)Nc1ccc2c(c1)C(=O)N([C@H](C)CO)C[C@H](C)[C@H](CN(C)Cc1ccc(C(=O)O)cc1)O2,-1,x,x,x,x,x
CCCC(=O)Nc1ccc2c(c1)c1ccccc1n2CC,x,12,-6,1,-6,0
Cc1ccc(NC(=O)Cn2nnc(-c3ccccc3NC(=O)c3cccs3)n2)cc1,x,16,1,-4,10,20*
Cc1cccc(C(=O)Nc2cccc(C(=O)N/N=C/c3ccc4c(c3)OCO4)c2)c1,60*,-8,12,2,1,-14
Cc1cccc(C(=O)CC(=O)c2cc(Cl)ccc2O)c1,64*,10,-4,x,10,-4
CCOC(=O)c1csc(NC(=O)c2cc3ccccc3o2)n1,64*,9,3,-1,-2,0
OC(COCC(F)(F)C(F)(F)C(F)(F)C(F)F)Cn1c2ccc(Cl)cc2c2cc(Cl)ccc21 (stereo not given),x,-5,-4,x,-7,19*
O=c1[nH]c(COc2ccc(Br)cc2Cl)nc2ccccc12,45*,-17,-5,2,-3,-19
Cc1[nH]c(=S)[nH]c(=O)c1CCC1OCCO1,x,-12,3,-1,-9,14*
SMILES,esBAF inh,SKN-1 inh,Vif inh,SMARCA2 act,NadD block,NR3A LBD binder
N/C(=N\OC(=O)C1CCCCC1)c1cccc(Br)c1,45*,-5,3,x,-6,-2
CO[C@@H]1CN(C)C(=O)c2cc(NC(=O)C3CCC3)ccc2OC[C@H](C)N(C)C[C@H]1C,-2,x,x,x,x,x
C/C(=N\NC(=S)Nc1ccc(F)cc1)c1ccc2c(c1)OCCO2,x,14,9,2,1,-8
COc1ccc(CN(C)C[C@H]2Oc3ccc(NC(=O)Nc4ccc(C(F)(F)F)cc4)cc3CC(=O)N([C@H](C)CO)C[C@H]2C)cc1,-7,x,x,x,x,x
Nc1cc(-c2ccc(Br)cc2)nn1S(=O)(=O)c1cccc2nsnc12,-4,11,-25,-3,-1,0
COc1ccc(-c2cc(-c3ccc(OC)cc3)[nH]n2)cc1,64*,8,5,-1,6,10
CCOC(=O)c1cc(-c2cccc([N+](=O)[O-])c2)n[nH]1,6,3,-2,-3,-4,33*
COc1ccc(NC(=O)c2ccco2)cc1NC(=O)c1c(OC)cccc1OC,6,7,6,-2,1,-1
O=C1NN(c2ccc(Br)cc2)C(=O)/C1=C\c1ccc(O)cc1O,-5,14,4,0,-5,28*
CN1C(=O)c2cc(NC(=O)C3CCOCC3)ccc2OC[C@H]2O[C@H](CC(=O)NCC3CC3)CC[C@H]21,3,x,x,x,x,x
CCCCC(=O)NC(=S)Nc1cccc(C(=O)O)c1,44*,0,17,0,-1,0
C[C@@H](NC(=O)C[C@H]1C[C@@H]2c3cc(NS(C)(=O)=O)ccc3O[C@@H]2[C@@H](CO)O1)c1ccccc1,1,x,x,x,x,x
C[C@@H]1CN([C@H](C)CO)C(=O)c2cc(NC(=O)Cc3ccccc3)ccc2O[C@@H](C)CCCCO[C@@H]1CN(C)C(=O)c1ccncc1,-3,x,x,x,x,x
CN(C)C(=O)[C@H]1[C@H](CO)[C@H]2Cn3c(ccc(C4=CCCC4)c3=O)[C@@H]1N2C,-3,x,x,x,x,x
CSc1nnc(CCNS(=O)(=O)c2ccccc2Br)n1C,1,-6,-1,0,2,1
O=S(=O)(N/N=C1/CC(c2ccccc2)Oc2ccccc21)c1ccc(Br)cc1 (stereo not given),4,-2,-9,1,21,21*
CCN(CC)CCCNC(=S)N(Cc1cccnc1)Cc1cc2cc(C)cc(C)c2[nH]c1=O,x,6,1,-1,-8,-1
COC(=O)c1ccc(-c2cc3onc(-c4ccccc4)c3c(=O)n2C)cc1,39,4,5,6,-12,0
O=C1Nc2ccccc2/C1=N/N=C/c1ccc(-c2ccc([N+](=O)[O-])cc2)o1,x,-5,54*,-1,1,-2
O=C(C[C@H]1CC[C@H]2[C@@H](COC[C@@H](O)CN2C(=O)c2ccc(F)cc2)O1)Nc1nccs1,0,x,x,x,x,x
CCOC(=O)c1c(NC(=O)C(C)OC(=O)c2ccc(NC(=O)CC#N)cc2)sc2c1CCCC2 (stereo not given),-4,5,x,-1,21,12*
COc1ccc(S(=O)(=O)N(C)C[C@@H]2Oc3ccc(NC(=O)c4ccncc4)cc3CC(=O)N([C@@H](C)CO)C[C@@H]2C)cc1,0,x,x,x,x,x
O=C(Nc1cnccn1)Nc1cccc(Cl)c1Cl,x,15,-1,1,3,-2
Cc1cccc(C2=NN(c3ccc(Br)cc3)[C@@H](C(=O)N3CCOC3=O)[C@@H]2c2ccccc2)c1,1,6,-1,x,19,15*
